Rows were chosen to be rich in hits. Some 9.6% of all compounds tested hit in one or more screens of this group.
PostGolgi yeast – phenotypic screen on post-Golgi transport, primary screen | 0.9% of 98,000 active | inhibition, % at 10 µM | AID 739, 2007 | post-Golgi transport phenotypic cell assay;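 note: yeast cells grown in 1536-well plates; yeast grown about 18 h at 30C before absorbance read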
hDAT+cocaine – changed hDAT dopamine uptake under cocaine IC80, either direction, primary screen, cocaine antagonist project, cell-based, LLC-PK1 hDAT, [14C]-dopamine uptake, MLSMR | Sodium-dependent dopamine transporter (Homo sapiens), Q01959 | LLC-PK1 hDAT cells, [14C]-dopamine uptake with cocaine IC80; actives deviate in either direction | B-score at 10 µM | 1.3% of 110,000 active | AID 449768, 2010;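 active = Z score or B-score, a plate-position-corrected score, falls beyond the plate's 99.7% confidence bounds, in either direction; inactive = both scores lie inside the 99.7% bounds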;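 note: scored against the spread of the other compound wells on the same plate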
Target sequence (Q01959 whole entry, looked up): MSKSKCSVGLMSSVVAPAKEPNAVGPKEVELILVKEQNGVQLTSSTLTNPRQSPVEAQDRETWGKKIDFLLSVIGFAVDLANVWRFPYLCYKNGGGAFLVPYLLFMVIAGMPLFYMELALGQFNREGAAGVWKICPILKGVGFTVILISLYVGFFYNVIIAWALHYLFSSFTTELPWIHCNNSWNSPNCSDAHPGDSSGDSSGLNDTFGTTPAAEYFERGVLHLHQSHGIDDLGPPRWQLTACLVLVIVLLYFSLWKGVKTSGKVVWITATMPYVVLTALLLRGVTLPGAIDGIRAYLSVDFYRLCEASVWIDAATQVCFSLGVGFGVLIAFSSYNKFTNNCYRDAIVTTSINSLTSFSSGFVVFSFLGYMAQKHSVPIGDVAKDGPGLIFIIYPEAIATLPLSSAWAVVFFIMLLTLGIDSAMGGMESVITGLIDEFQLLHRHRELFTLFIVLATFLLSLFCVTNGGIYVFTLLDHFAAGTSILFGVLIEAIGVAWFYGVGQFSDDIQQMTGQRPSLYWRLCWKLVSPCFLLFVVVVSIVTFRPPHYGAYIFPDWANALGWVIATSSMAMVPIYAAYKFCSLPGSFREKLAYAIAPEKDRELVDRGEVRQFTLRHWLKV
PostGolgi ctrl – growth inhibition of yeast control strain, primary screen, counter-screen for post-Golgi transport modulator project. 5% of 98,000 active. AID 738, 2007. efflux-deficient yeast background strain, growth absorbance A615, 16 h. inhibition, % at 10 µM
Cav3 T inh – Cav3.2 calcium influx blockers – cell-based, Fluo-4 calcium fluorescence, FDSS, MLSMR library, primary screen | Voltage-dependent T-type calcium channel subunit alpha-1H (Homo sapiens), O95180 | Cav3.2-expressing cells; stronger effect = lower value | B-score at 10 µM | 4% of 100,000 active;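 active = single-dose well whose peak fluorescence ratio is a statistical outlier from its plate by either plate-standardised score or position-corrected B-score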
PLAP act – PLAP enzyme activators, biochemical, luminescence, HTS. purified PLAP enzyme, luminescent substrate read-out; stronger effect = higher value. Alkaline phosphatase, placental type (Homo sapiens), P05187. AID 696, 2007. activation fold at 20 µM. 1.2% of 96,000 active; in the data active = activation fold above about 2
* marks the source's active call; other numbers are inactive results; · = not tested or not shown. Cut-off read from the data, not from the text of the source, unless noted: active = inhibition above about 30%; inactive = the rest.

SMILES	PostGolgi yeast	hDAT+cocaine	PostGolgi ctrl	Cav3 T inh	PLAP act
Cc1cc(N2C(=O)C(O)=C(C(=O)c3ccco3)C2c2ccc(O)cc2)no1 (stereo not given)	-12	·	1	·	1.1
Cc1ccc(C(=O)/C=C/c2cn(CN3CCN(C)CC3)c3ccccc23)cc1	-2	0.29	41*	-1.2	1.1
Cc1cc(N2CCC(C)CC2)c(F)cc1[N+](=O)[O-]	18	0.076	-6	0.99	0.8
O=C(CCCNS(=O)(=O)c1cccc2nsnc12)NCc1ccccc1	2	1.6	-2	0.51	1
CCOc1ccc2nc(N3CCC(C(=O)N4CCN(c5ccccn5)CC4)CC3)sc2c1	6	-0.021	43*	1	1.4
CCOC(=O)/C(C(=O)Nc1ccccc1Cl)=C1/NC(C)(C)Cc2ccccc21	-6	2.8*	10	-1.6	1.3
Cc1ccc(Nc2nc(N)nc(CN3CCN(c4ccccc4F)CC3)n2)cc1	6	0.98	8	-5.3*	1.4
Cc1ccnc(NC(=O)c2cccc(NS(=O)(=O)c3ccccc3C)c2)c1	11	0.47*	29	-2.4	1.4
COc1ccc2c(=O)c3c(=O)n(Cc4ccco4)c(-c4ccc(C)cc4)nc3oc2c1	6	0.014	44*	-1.9	1.5
COC(=O)c1ccc(COc2ccc(-c3nn[nH]n3)cc2)cc1	2	-0.61	9	1.1	1
O=C(Nc1ccc(Cl)c(Cl)c1)N(CCCN1CCOCC1)Cc1cccs1	15	-1.4	31*	-0.54	1.5
Cc1cnc(NC(=O)CSc2nc3ccccc3s2)s1	-1	0.35	1	-4.6*	1.2
COc1cccc(-c2cc(C(=O)N3C(C)CCCC3C)no2)c1 (stereo not given)	-17	0.15	16	-3.7	1.7
CCOC(=O)c1sc2ncn(CC(=O)N(CC)CC)c(=O)c2c1C	3	0.84	6	0.99	1.1
COCCNC(=O)c1c[nH]c2ccc(S(=O)(=O)N3CCC4(CC3)OCCO4)cc2c1=O	6	-0.28	6	0.013	1.2
O=C(NCc1ccco1)C(c1cccs1)N(C(=O)Cc1cccs1)c1ccccc1 (stereo not given)	38*	-0.61	7	-1.9	0.9
O=C1CC(NCc2ccc3c(c2)OCO3)C(=O)N1Cc1ccc2c(c1)OCO2 (stereo not given)	5	-0.19	7	-0.098	1.1
CCOC(=O)c1ccc(N2C(=O)C3ON(c4ccccc4)C(c4ccco4)C3C2=O)cc1 (stereo not given)	1	-0.046	6	-0.41	1.5
Cc1onc(-c2ccccc2)c1C(=O)Nc1cccnc1	4	0.11	7	1.2	1
O=C(CSCC(=O)OCC(=O)c1ccc(Br)cc1)Nc1cccc2ccccc12	-2	-0.56	9	-0.034	1
COc1ccc(N2CCN(S(=O)(=O)c3ccc(C(=O)NCc4ccco4)cc3)CC2)cc1	0	-0.73	0	-3.9*	·
CCCCn1c(=O)n(CC(=O)Nc2c(CC)cccc2CC)c(=O)c2c1nc(CO)n2CCC	18	0.067	0	-0.2	1.1
CCOC(=O)C1CCN(CCC(=O)Nc2ccccc2Cl)CC1	·	-0.27	·	0.63	·
COc1ccc(-c2cc(C(F)(F)F)nc(-n3cc(Cl)cn3)n2)cc1	12	0.54	41*	-0.021	1.9
Cc1c(C(=O)O)sc2ncn(C)c(=O)c12	-4	0.61	3	·	0.9
SMILES	PostGolgi yeast	hDAT+cocaine	PostGolgi ctrl	Cav3 T inh	PLAP act
O=C1CC(C(=O)Nc2ccccc2)N=C(N2CCCCC2)N1 (stereo not given)	6	-0.65	31*	0.69	0.8
COc1ccc(N2CCN(C(=O)NC34CC5CC(CC(C5)C3)C4)CC2)cc1	-24	-7.6*	18	0.0098	1.8
COc1ccc(C2=NN3C(C2)c2ccccc2OC32C(=O)N(C)c3ccccc32)cc1 (stereo not given)	4	·	30*	·	1.1
N#Cc1nc(COc2ccccc2Cl)oc1NCc1cccnc1	59*	0.42	47*	-0.068	1.1
C#CCNC(=O)C1=C[C@H](c2ccc(C(F)(F)F)cc2)[C@@H](CCCO)[C@H](OCC)O1	·	0.66	·	-1.3	·
CCOC(=O)CSc1nnc(CNc2cccc(Cl)c2)n1-c1ccccc1	-10	-0.011	11	-5.6*	1.4
CC1(C)c2[nH]c3ccccc3c2C[C@@H]2C(=O)N(c3ccc(F)cc3F)C(=O)N21	·	0.16	·	0.054	·
CC1CCCCC1n1c(=S)[nH]c2ccccc2c1=O (stereo not given)	7	-0.7	53*	0.0037	1
Nc1c(C(=O)Nc2ccc(F)cc2)sc2nc(-c3ccco3)ccc12	-2	0.5	40*	-1	1.2
CCCOc1cccc(NC(=O)c2cc(C)oc2C)c1	7	1.6	0	-2.2	0.8
CCOC(=O)C1CCCN(c2c(N3CCN(c4ccccn4)CC3)c(=O)c2=O)C1 (stereo not given)	3	0.5	-1	0.69	1.1
CC(C)(C)c1nn(-c2ccccc2)c2[nH]c(=O)c(CNCc3ccc4c(c3)OCO4)cc12	-10	1.5	11	-0.19	2.1*
Nc1cc(-c2ccccc2)nn1Cc1ccc(Cl)cc1	0	0.41	4	-5.8*	0.9
CCOC(=O)C1=C(C)NC2=C(C(=O)CCC2)C1c1cn(Cc2ccc(Cl)cc2Cl)nc1-c1ccccc1 (stereo not given)	-6	·	24	·	1.7
O=S(=O)(NCCOCC(F)(F)F)c1ccc2oc3ccccc3c2c1	1	-1	10	-4.3*	1
CCN(CC)S(=O)(=O)c1ccc2c3c(cccc13)C(=O)N2	-5	2.5*	7	0.56	1.1
C=CCn1c(N)c(C(=O)NCc2cccnc2)sc1=S	5	-1	4	-0.045	0.9
Cc1ccc(SCC(=O)NCc2cccnc2)cc1	1	0.027	2	-0.038	0.9
Cc1noc(C)c1C(=O)N1CCCC1	1	-1.1	-7	0.55	0.9
CC1=NN(c2nc(C)cc(C)n2)C(=O)C1CCC(C)C (stereo not given)	-4	-1.1	3	0.62	2.3*
COc1ccc(N2CCN(C(=O)COc3ccccc3)CC2)cc1	4	1.9*	5	0.17	1.1
CCCc1nc(NCc2ccccn2)c2nnn(Cc3ccccc3F)c2n1	4	·	100*	·	1
CN(C)c1nc(Oc2ccc(N)cc2)nc(N(C)C)n1	7	-0.93	-9	-0.52	1.1
CCCOc1ccc(/C=C/C(=O)Nc2ccc([N+](=O)[O-])cc2)cc1	7	-0.0013	95*	1	0.8
CCc1cc2c(=O)c(Oc3ccccc3)c(C)oc2cc1O	-4	-2.5*	7	0.39	0.9
CC1(c2ccccc2)CC2CC(c3ccccc3)N1O2 (stereo not given)	-1	-0.97	10	-0.39	1

Screening results from PubChem BioAssay.
